{"source": "the supplement of paper PMC8728848", "assay_in_all_cases": "glycan array binding signal (z-score within array); higher = stronger binding", "conditions_in_all_cases": "glycan notation: IUPAC condensed, linker removed", "key": {"[1]": {"target": "Fuc(a1-2)Gal(b1-3)GlcNAc6S", "outline": "(§1)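 From the Consortium for Functional Glycomics database, 3228 arrays were curated, keeping only those whose protein sequence was available. Binding is given as a within-array Z-score averaged across arrays sharing a protein sequence and across linkers. Negative Z-scores can be read as non-binding.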"}, "[2]": {"target": "Fuc(a1-2)Gal(b1-3)[Fuc(a1-4)]GlcNAc(b1-3)[Fuc(a1-3)[Gal(b1-4)]GlcNAc(b1-6)]Gal(b1-4)Glc", "outline": "as §1"}, "[3]": {"target": "Fuc(a1-2)Gal(b1-4)GlcNAc(b1-3)Gal(b1-4)GlcNAc(b1-2)Man(a1-3)[Fuc(a1-2)Gal(b1-4)GlcNAc(b1-3)Gal(b1-4)GlcNAc(b1-2)Man(a1-6)]Man(b1-4)GlcNAc(b1-4)GlcNAc", "outline": "as §1"}, "[4]": {"target": "Fuc(a1-2)Gal(b1-4)[Fuc(a1-3)]GlcNAc", "outline": "as §1"}, "[5]": {"target": "Fuc(a1-2)Gal6S(b1-3)GlcNAc", "outline": "as §1"}, "[6]": {"target": "Fuc(a1-2)[Gal(a1-3)]Gal(b1-3)GlcNAc(b1-2)Man(a1-3)[Fuc(a1-2)[Gal(a1-3)]Gal(b1-3)GlcNAc(b1-2)Man(a1-6)]Man(b1-4)GlcNAc(b1-4)[Fuc(a1-6)]GlcNAc", "outline": "as §1"}, "[7]": {"target": "Fuc(a1-2)[GalNAc(a1-3)]Gal(b1-4)[Fuc(a1-3)]GlcNAc(b1-3)GalNAc", "outline": "as §1"}, "[8]": {"target": "Fuc(a1-2)[GalNAc(b1-3)]Gal", "outline": "as §1"}, "[9]": {"target": "Fuc(a1-3)[Gal(b1-4)]GlcNAc(b1-2)Man", "outline": "as §1"}, "[10]": {"target": "Fuc(a1-3)[GalNAc(b1-4)]GlcNAc", "outline": "as §1"}, "[11]": {"target": "Fuc(a1-3)[GalNAc(b1-4)]GlcNAc6S", "outline": "as §1"}, "[12]": {"target": "Fuc(a1-4)GlcNAc", "outline": "as §1"}, "[13]": {"target": "Gal(a1-3)Gal(b1-4)GlcNAc(b1-2)Man(a1-3)[Gal(a1-3)Gal(b1-4)GlcNAc(b1-2)Man(a1-6)]Man(b1-4)GlcNAc(b1-4)GlcNAc", "outline": "as §1"}, "[14]": {"target": "Gal(a1-3)Gal(b1-4)[Fuc(a1-3)]GlcNAc(b1-2)Man(a1-3)[Gal(a1-3)Gal(b1-4)[Fuc(a1-3)]GlcNAc(b1-2)Man(a1-6)]Man(b1-4)GlcNAc(b1-4)GlcNAc", "outline": "as §1"}, "[15]": {"target": "Gal(a1-3)GalNAc", "outline": "as §1"}, "[16]": {"target": "Gal(b1-3)GlcNAc(b1-3)Gal(b1-4)Glc", "outline": "as §1"}, "[17]": {"target": "Gal(b1-3)GlcNAc(b1-3)Gal(b1-4)GlcNAc", "outline": "as §1"}, "[18]": {"target": "Gal(b1-3)GlcNAc(b1-3)Gal(b1-4)GlcNAc(b1-2)[Gal(b1-3)GlcNAc(b1-3)Gal(b1-4)GlcNAc(b1-6)]Man(a1-6)[Gal(b1-3)GlcNAc(b1-3)Gal(b1-4)GlcNAc(b1-2)Man(a1-3)]Man(b1-4)GlcNAc(b1-4)[Fuc(a1-6)]GlcNAc", "outline": "as §1"}, "[19]": {"target": "Gal(b1-3)[Fuc(a1-4)]GlcNAc(b1-6)GalNAc", "outline": "as §1"}, "[20]": {"target": "Gal(b1-4)GlcNAc(b1-2)[Gal(b1-4)GlcNAc(b1-4)]Man(a1-3)[Gal(b1-4)GlcNAc(b1-2)[Gal(b1-4)GlcNAc(b1-6)]Man(a1-6)]Man(b1-4)GlcNAc(b1-4)GlcNAc", "outline": "as §1"}, "[21]": {"target": "Gal(b1-4)GlcNAc(b1-3)Gal(b1-3)GlcNAc", "outline": "as §1"}, "[22]": {"target": "Gal(b1-4)GlcNAc(b1-3)Gal(b1-4)Glc", "outline": "as §1"}, "[23]": {"target": "Gal(b1-4)GlcNAc(b1-3)Gal(b1-4)GlcNAc(b1-3)Gal(b1-4)GlcNAc", "outline": "as §1"}, "[24]": {"target": "Gal3S(b1-3)GlcNAc", "outline": "as §1"}, "[25]": {"target": "Gal3S(b1-4)GlcNAc", "outline": "as §1"}, "[26]": {"target": "Gal3S(b1-4)[Fuc(a1-3)]GlcNAc", "outline": "as §1"}, "[27]": {"target": "Gal4S(b1-4)GlcNAc", "outline": "as §1"}, "[28]": {"target": "GalNAc(b1-4)GlcNAc", "outline": "as §1"}, "[29]": {"target": "GlcNAc(a1-4)Gal(b1-3)GlcNAc", "outline": "as §1"}, "[30]": {"target": "GlcNAc(a1-6)Gal(b1-4)GlcNAc", "outline": "as §1"}}, "note": "This is one part of a sample in which the strongest signals are shown more often than they occur."}
{"binder": "EPL1 (Trichoderma atroviride), A0PCX2 (protein) MQLSNLFKLALFTAAVSADTVSYDTGYDDASRSLTVVSCSDGTNGLITRYHWQTQGQIPRFPYIGGAQAVAGWNSPNCGTCWKLTYSGKTIYVLAIDHTAAGFNIGLDAMNALTNGNAVALGRVSATASQVAVSNCGL", "values": [{"measurement": "glycan array binding signal (z-score)", "setting": "[1]", "result": -0.466}, {"measurement": "glycan array binding signal (z-score)", "setting": "[2]", "result": -0.315}, {"measurement": "glycan array binding signal (z-score)", "setting": "[3]", "result": -0.05}, {"measurement": "glycan array binding signal (z-score)", "setting": "[4]", "result": 0.212}, {"measurement": "glycan array binding signal (z-score)", "setting": "[5]", "result": -0.249}, {"measurement": "glycan array binding signal (z-score)", "setting": "[6]", "result": 0.105}, {"measurement": "glycan array binding signal (z-score)", "setting": "[7]", "result": 21.1}, {"measurement": "glycan array binding signal (z-score)", "setting": "[8]", "result": -0.54}, {"measurement": "glycan array binding signal (z-score)", "setting": "[9]", "result": 0.185}, {"measurement": "glycan array binding signal (z-score)", "setting": "[10]", "result": 0.203}, {"measurement": "glycan array binding signal (z-score)", "setting": "[11]", "result": -0.245}, {"measurement": "glycan array binding signal (z-score)", "setting": "[12]", "result": 3.1}, {"measurement": "glycan array binding signal (z-score)", "setting": "[13]", "result": 0.847}, {"measurement": "glycan array binding signal (z-score)", "setting": "[14]", "result": 0.929}, {"measurement": "glycan array binding signal (z-score)", "setting": "[15]", "result": -0.034}, {"measurement": "glycan array binding signal (z-score)", "setting": "[16]", "result": 1.82}, {"measurement": "glycan array binding signal (z-score)", "setting": "[17]", "result": -0.163}, {"measurement": "glycan array binding signal (z-score)", "setting": "[18]", "result": 0.678}, {"measurement": "glycan array binding signal (z-score)", "setting": "[19]", "result": -0.249}, {"measurement": "glycan array binding signal (z-score)", "setting": "[20]", "result": 0.128}, {"measurement": "glycan array binding signal (z-score)", "setting": "[21]", "result": -0.08}, {"measurement": "glycan array binding signal (z-score)", "setting": "[22]", "result": -0.362}, {"measurement": "glycan array binding signal (z-score)", "setting": "[23]", "result": 0.071}, {"measurement": "glycan array binding signal (z-score)", "setting": "[24]", "result": 0.668}, {"measurement": "glycan array binding signal (z-score)", "setting": "[25]", "result": 0.311}, {"measurement": "glycan array binding signal (z-score)", "setting": "[26]", "result": -0.154}, {"measurement": "glycan array binding signal (z-score)", "setting": "[27]", "result": 0.422}, {"measurement": "glycan array binding signal (z-score)", "setting": "[28]", "result": 1.34}, {"measurement": "glycan array binding signal (z-score)", "setting": "[29]", "result": 0.056}, {"measurement": "glycan array binding signal (z-score)", "setting": "[30]", "result": -0.234}]}
